MITF inh: inhibitors of human MITF. O75030. AlphaScreen MITF homodimerization, bead proximity signal. inhibition, % at 2.6 µM. 0.91% of 650,000 active. AID 1259374; in the data active = inhibition above about 50%;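 note: 0% = vehicle wells with protein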
FBW7 act: human FBW7 E3 ligase activation, primary screen; 0.13% of 650,000 active; normalized activity (activation), % at 26.1 µM; AlphaScreen FBW7–phospho-cyclin E peptide binding, activator screen; AID 1259310; Q969H0; in the data active = normalized activity above about 1.9%;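 note: purified mutant Fbw7 with reduced substrate affinity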
TEAD-YAP block: TEAD-YAP interaction inhibition; 1.4% of 640,000 active; HEK-TIYL cells, TEAD-Gal4/YAP UAS-luciferase luminescence; inhibition, % at 9.12 µM; in the data active = inhibition above about 32%;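 note: 0% = median of test compound wells and 100% = reference inhibitor wells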
GPR151 ag: activates the human receptor GPR151; PathHunter beta-arrestin GPR151 cells, luminescence; activation, % at 11.2 µM; 1% of 650,000 active; in the data active = activation above about 4.9%;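 note: 0% = median of compound wells and 100% = cells with positive control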
* marks the source's active call; other numbers are inactive results. Most compounds without a hit are left out; they make up all but 3.4% or so of the library.

SMILES	MITF inh	FBW7 act	TEAD-YAP block	GPR151 ag
Nc1nonc1-c1nc2ccccc2n1CC(=O)Nc1ccccc1F	1	0	54*	1
CC(NC(=O)CCCn1c(=O)oc2ccccc21)c1ccc(S(N)(=O)=O)cc1 (configuration not stated)	20	1	-5	0
COc1ccc(CCNc2nc(NC3CCC(O)CC3)nc3c2ncn3-c2ccsc2)cc1 (configuration not stated)	20	0	48*	2
CCC(C)Nc1ncnc2ccccc12 (configuration not stated)	-3	0	39*	0
CCCCC(=O)NC(c1ccc(N(C)C)cc1)c1ccc2cccnc2c1O (configuration not stated)	22	-2	75*	-1
COc1ccc(CN=Cc2c(O)n(-c3ccccc3Cl)c(=O)[nH]c2=O)cc1	8	0	4	0
COc1ccc(-c2nnc(SCC(=O)OCC(=O)Nc3ccccc3C#N)o2)cc1	-3	0	67*	1
CC(C)CC(C(=O)O)N1C(=O)c2ccc(Cl)cc2C1=O (configuration not stated)	-14	0	-8	0
COc1cc(OC)cc(C(=O)N2CCN(Cc3cccc(Br)c3)CC2)c1	41	0	5	-2
COc1ccc(C)cc1-n1nnnc1SCC(=O)c1[nH]c(C)c(C(C)=O)c1C	12	0	33*	0
COc1ccccc1C(=O)Nc1ccc2nc(SCC(C)=O)sc2c1	6	0	-43	1
CS(=O)(=O)N(CC(=O)Nc1cc(Cl)cc(Cl)c1)c1ccc2c(c1)OCO2	-11	0	-5	1
CCOC(=O)C(=O)Nc1ccc(C)cc1	-1	0	-5	0
Cc1ccc(C)c(CSc2nc3ccsc3c(=O)n2CCCCC(=O)O)c1	2	0	57*	0
COc1cc(C2C(C#N)=C(N)Oc3c2ccc2ccccc32)cc(Br)c1O (configuration not stated)	10	0	64*	-1
Cc1ccnc(NC(c2ccco2)c2c(C)[nH]c3ccccc23)c1 (configuration not stated)	-9	0	38*	0
CN(CC1COc2ccccc2O1)c1nnnn1-c1ccccc1 (configuration not stated)	2	0	3	0
CC(C)c1ccc(OCC(=O)Nc2ncn[nH]2)c(Br)c1	9	0	63*	-4
Cc1cccc(Nc2nc3nonc3nc2N/N=C\c2cccs2)c1C	6	-2	79*	3
COc1ccc(N2C(=O)/C(=C\C=C\c3ccco3)C(=O)NC2=S)cc1	77*	0	-1	-1
CCN1CCN(Cc2ccc(NC(=O)Nc3cc(F)ccc3F)cc2)CC1	0	0	40*	-1
CCC1(C2CCN(CCC(C)C)CC2)NC(=O)N(Cc2ccc3c(c2)OCO3)C1=O (configuration not stated)	-15	0	6	-1
CC(C)(C)CC(C)(C)c1ccc(OCCOCC[N+](C)(C)Cc2ccccc2)cc1	6	0	54*	2
Cc1cccc(OCC(=O)NN)c1C	10	0	1	-1
CC(=O)N1CCc2c(sc(NC(=O)c3ccc(Br)cc3)c2C#N)C1	-2	0	41*	3
SMILES	MITF inh	FBW7 act	TEAD-YAP block	GPR151 ag
CC(=O)Nc1ccc2c(c1)nc(CN1CCN(C(C)=O)CC1)n2C	-24	0	-5	-1
Cc1ccc(C2/C(=C(\O)c3ccccc3)C(=O)C(=O)N2c2ccc(F)cc2)cc1 (configuration not stated)	-4	0	2	0
O=c1[nH]c(N2CCCCC2)nc2c1CCN(Cc1ccc(O)c(O)c1)C2	82*	0	-10	-1
COc1cccc(CN2CCN(C(=O)c3c(OC)cccc3OC)CC2)c1	17	0	4	0
C(=N\Nc1nc2ccccc2[nH]1)/c1cccc(/C=N/Nc2nc3ccccc3[nH]2)c1	8	0	-12	2
CCC(C)N1C(=O)/C(=C/c2c(NCc3ccco3)nc3ccccn3c2=O)SC1=S (configuration not stated)	2	0	43*	1
Cc1ncn(-c2ccc(Nc3nccc(NC4CCN(C(=O)OC(C)(C)C)C4)n3)cc2)n1 (configuration not stated)	7	0	46*	1
c1ccc2c(-c3csc(NC4CCCC4)n3)c[nH]c2c1	1	5.4*	-9	0
O=C1NC(=O)N(c2cccc(F)c2)C(=O)/C1=C\C=C\c1ccco1	27	0	-3	0
COc1ccc(C2CCN(CC(=O)N3CCOCC3)CC2)cc1	6	0	-5	1
CCN1CCN(C(=O)c2sc3ncnc(N4CCN(c5ccccn5)CC4)c3c2C)CC1	6	0	19	0
Cc1ccc([N+](=O)[O-])cc1NC(=O)c1ccccc1Cl	5	0	3	1
O=C(CSc1n[nH]c(-c2ccccc2)n1)Nc1cccc2ccccc12	-2	0	53*	1
COc1c(Br)cc(/C=N/NC(=O)CC#N)cc1Br	-4	0	2	-1
CCCOc1ccc(C(=O)CCNC(C(=O)O)C(C)O)cc1 (configuration not stated)	5	0	5	0
CCOC(=O)CCNC(=O)N1CCCC(CCC(=O)N(C)CCc2ccccn2)C1 (configuration not stated)	-6	0	-4	0
CCOC(=O)c1c(C)[nH]c(C(=O)N/N=C\c2cccc(OC)c2)c1C	-2	0	46*	1
Oc1ccc(C2(c3cccc(Cl)c3)CCCCC2)cc1	7	0	-11	1
O=C(N/N=C\c1cccc(Cl)c1)c1n[nH]c2c1CCCC2	16	0	25	1
O=C(Nc1ccccc1C(=O)NCCCCO)c1ccco1	4	0	6	4
Cc1cc([N+](=O)[O-])nn1CC(=O)Nc1sc2c(c1C#N)CCC(C(C)(C)C)C2 (configuration not stated)	-3	0	-8	0
Cc1ccc(S(=O)(=O)/N=C2/C=C(Sc3ncn[nH]3)C(=O)c3ccccc32)cc1	-6	0	98*	-1
CN1CCN(c2ncn(-c3ccc(Nc4nccc(-c5cc(F)cc(N6CCOCC6)c5)n4)cc3)n2)CC1	-16	0	56*	-1
COc1cc(C(=O)N2CCN(C3CCCC3)CC2)cc(OC)c1OC	-1	0	1	1
NC(=O)c1c(Nc2ccccc2)n[nH]c1N	9	0	-15	2
SMILES	MITF inh	FBW7 act	TEAD-YAP block	GPR151 ag
COc1ccc(CCNc2nc(Nc3cnccn3)nc3c2ncn3C2CCCCC2)cc1	-8	0	14	-1
Cc1cccc(C)c1OCC(=O)N/N=C/c1ccccc1O	13	0	51*	1
Cn1cc(C(=O)N/N=C/c2c[nH]c3ccccc23)c2ccccc21	2	0	37*	0
CCOC(=O)/C=C/C(=O)Nc1sc(C)c(C)c1C(N)=O	15	0	11	0
COc1ccc(CCNC(=O)c2csc(-c3ccc(C(=O)NC4CC4)cc3)n2)cc1	-14	0	13	-1
CCc1ccc(C2=CC(c3cc(OC)c(OC)c(OC)c3)n3ncnc3N2)cc1 (configuration not stated)	8	0	65*	-1
CCC(=O)Nc1cccc2ncccc12	-2	0	14	2
COc1ccc(O)c(/C=N/NC(=O)/C(=C\c2cccs2)NC(=O)c2ccccc2)c1	10	0	58*	2
O=C1NC(=O)N(Cc2ccco2)C(=O)/C1=C\c1ccc(-c2ccc(Br)cc2)o1	70*	0	0	0
COc1cccc(/C=c2\sc3nc4ccccc4n3c2=O)c1	7	-1	45*	1

Screening results: PubChem BioAssay, The Scripps Research Institute Molecular Screening Center
